The supplement of paper PMC7156485

Tests used:
Conditions in all cases: concentration: 10 µM; 24 h
HCC1569 [1] = test: cell number relative to DMSO (% of DMSO); higher = more cells (less growth inhibition / toxicity)
Method in brief: (§1)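 HCC1569 and TDF cells (800 per well, 384-well plates, RPMI with 10% FBS) were treated with compounds at 10 µM for 24 h at 37 °C, in triplicate. Cells were fixed in 3.7% formaldehyde and stained with a rabbit anti-H1.0 antibody, an AlexaFluor 647 secondary and DAPI; six fields per well were imaged at ×10. H1.0 nuclear intensity or cell number is expressed as percent of the plate DMSO control, taking the median of replicates. HCC1569 values were smoothed for positional effects.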

TDF [2] = test: as above
Method in brief: as §1

TDF [3] = test: H1.0 immunofluorescence intensity relative to DMSO (% of DMSO); higher = stronger H1.0 induction, active = 120 or more
Method in brief: as §1

HCC1569 [4] = test: H1.0 immunofluorescence intensity relative to DMSO (% of DMSO); higher = stronger H1.0 induction, active = 140 or more
Method in brief: as §1
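Throughout, for H1.0 immunofluorescence intensity relative to DMSO: TDF is a line of transformed human dermal fibroblasts of mesenchymal origin.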
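Throughout, for cell number relative to DMSO: TDF denotes transformed human dermal fibroblasts of mesenchymal origin.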

| Structure (SMILES) | cell number (HCC1569 [1]) | cell number (TDF [2]) | H1.0 immunofluorescence intensity (TDF [3]) | H1.0 immunofluorescence intensity (HCC1569 [4]) |
| --- | --- | --- | --- | --- |
| CCCCCCCCCCCCCCCC(=O)NCC(COP(=O)([O-])OCC[N+](C)(C)C)OC (racemic) [rac-2-Methoxy-3-hexadecanamido-1-propylphosphocholine] | 75.4 | 65 | 185 (active) | 142 (active) |
| COc1ccc2c(c1)c(CC(=O)OCC(=O)O)c(C)n2C(=O)c1ccc(Cl)cc1 [Acemetacin] | 96.5 | 94.4 | 95.4 (inactive) | 104 (inactive) |
| COC(=O)[C@@H](N)CSCC=C(C)CCC=C(C)CCC=C(C)C [S-Farnesyl-L-cysteine methylester] | 106 | 94.7 | 95.6 (inactive) | 103 (inactive) |
| O=c1c(-c2ccc(O)cc2)coc2cc(OC3OC(CO)C(O)C(O)C3O)ccc12 (configuration not stated) [Daidzin] | 95.7 | 108 | 94.8 (inactive) | 89.9 (inactive) |
| O=C1C(=Cc2ccc(O)c(O)c2)Oc2c1ccc(OC1OC(CO)C(O)C(O)C1O)c2O (configuration not stated) [Maritimein] | 99.5 | 94.8 | 102 (inactive) | 99.6 (inactive) |
| CCC(C)C(=O)OC1CC(O)C=C2C=CC(C)C(CCC3CC(O)CC(=O)O3)C21 (configuration not stated) [Pravastatin Lactone] | 101 | 109 | 91.6 (inactive) | 110 (inactive) |
| CCNC(=O)N1CCN(CCCC(c2ccc(F)cc2)c2ccc(F)cc2)CC1.Cl [Amperozide hydrochloride] | 94.2 | 95.8 | 97 (inactive) | 99 (inactive) |
| COc1cc2nc(N3CCN(C(=O)C4COc5ccccc5O4)CC3)nc(N)c2cc1OC.CS(=O)(=O)O (configuration not stated) [Doxazosin mesylate] | 99.9 | 103 | 95.5 (inactive) | 110 (inactive) |
